Screening data from PubChem BioAssay.
This is a sample that favours compounds with a hit; in the whole collection about 1.9% have one here.
Jurkat viability: cytotoxicity toward Jurkat T cells, primary screen, cytotoxicity control, cell-based, Jurkat E6.1, 60K MLSMR library | Jurkat E6.1 viability, ATP luminescence, 48 h | inhibition, % at 4 µM | 56,000 compounds, 1.2% hits | AID 463, 2006;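 active = inhibition above the mean inhibition of all tested compounds plus 3 SD, cut at about 28% in these data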
JNK3 blocker: JNK3 kinase activity inhibitors, primary screen, biochemical, human, purified enzyme; HTS; inhibition, % at 8 µM; 60,000 compounds, 0.61% hits; AID 746, 2007; in the data active = inhibition above about 17%
Target sequence (P53779 whole entry, looked up): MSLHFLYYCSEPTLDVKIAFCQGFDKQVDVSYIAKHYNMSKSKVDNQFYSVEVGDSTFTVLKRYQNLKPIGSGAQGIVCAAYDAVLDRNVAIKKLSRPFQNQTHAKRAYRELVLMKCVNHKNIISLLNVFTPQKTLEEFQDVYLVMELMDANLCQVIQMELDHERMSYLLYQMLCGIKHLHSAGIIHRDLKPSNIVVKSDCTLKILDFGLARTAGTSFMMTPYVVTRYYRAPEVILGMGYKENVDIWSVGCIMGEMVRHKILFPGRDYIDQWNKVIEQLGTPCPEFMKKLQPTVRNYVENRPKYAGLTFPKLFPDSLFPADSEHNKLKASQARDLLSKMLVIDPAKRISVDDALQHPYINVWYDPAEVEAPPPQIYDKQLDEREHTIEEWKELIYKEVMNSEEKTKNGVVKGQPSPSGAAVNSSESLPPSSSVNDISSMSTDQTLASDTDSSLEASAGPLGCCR
ROCK2 inh: inhibitors of human ROCK2 kinase, primary screen, biochemical, high-throughput, luminescence; Rho-associated protein kinase 2 (Homo sapiens), O75116; purified ROCK2, Kinase-Glo ATP depletion luminescence; inhibition, % at 6 µM; 60,000 compounds, 0.35% hits; AID 604, 2007;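 active = inhibition above the screen-wide mean inhibition plus 3 SD, cut at about 18% in these data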
Hsp90 block: tumor Hsp90 inhibitors, primary screen, cell lysate, fluorescence polarization, NCI-N417 lysate; Heat shock protein HSP 90-alpha (Homo sapiens), P07900; Cy3B-geldanamycin FP displacement; inhibition, % at 30 µM; 64,000 compounds, 0.35% hits;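 active = inhibition above 50%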
PKA kinase inh: inhibitors of human PKA kinase activity, primary screen, biochemical, ATP-depletion luminescence, Kemptide substrate; PKA Kemptide phosphorylation, Kinase-Glo ATP luminescence; inhibition, % at 6 µM; 65,000 compounds, 0.1% hits;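 active = inhibition above the screen-wide mean inhibition plus 3 SD, cut at about 21% in these data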
Hits are given with their value; - = inactive; . = not tested or not shown.

SMILES	Jurkat viability	JNK3 blocker	ROCK2 inh	Hsp90 block	PKA kinase inh
CS(=O)(=O)N(CCc1ccccc1)CC(=O)NCc1cccnc1	-	-	-	-	-
CN(C)P(=NC(=O)COc1ccc(Cl)cc1Cl)(N(C)C)N(C)C	-	-	-	-	-
COCc1nc2c([nH]1)c(=O)n(C)c(=O)n2CC(C)C	.	.	.	-	.
CC(C)(C)C(=O)c1sc(Nc2ccccc2)nc1N	-	-	27	-	-
O=C(NCCCN1CCOCC1)c1cc2ccccc2oc1=O	-	-	-	-	-
CCSC(N)=Nc1ccc(C(F)(F)F)cc1	.	.	.	-	.
CCOC(=O)N1CCN(C(=O)c2ccccc2-c2ccccc2)CC1	79	-	-	-	-
COc1cccc(-n2nnnc2SCC(=O)c2cc(OC)ccc2OC)c1	-	-	-	-	-
CCN(CC)S(=O)(=O)c1ccc(Oc2cccc(C(C)=O)c2)nc1	-	-	-	-	-
CCOC(=O)N1CCN(C(=O)c2ccccc2CCc2ccccc2)CC1	-	-	-	-	-
O=C(c1ccc2c3c(cccc13)CC2)N1CCN(c2ncccn2)CC1	-	-	-	-	-
O=C(Nn1c(=S)[nH]c2ccccc2c1=O)c1ccncc1	-	-	20	-	-
Cn1c(=O)c2c(nc(NCc3ccco3)n2C/C=C/c2ccccc2)n(C)c1=O	49	-	-	-	-
COc1ccc(C2=NO[C@@H]3C(=O)N(c4c(C)cccc4C)C(=O)[C@H]23)cc1OC	-	-	-	74	-
COc1cccc(NC(=O)CCCn2c(=O)[nH]c3ccccc3c2=O)c1	-	19	-	-	-
CCOC(=O)c1c(C)[nH]sc1=S	.	19	-	-	-
CCc1nnc(NC(=O)CCC(=O)N2CCN(CCOc3ccc(C)cc3)CC2)s1	-	-	-	-	-
Nc1nc(Cl)nc2c1ncn2[C@@H]1O[C@H](COP(=O)(O)OP(=O)(O)OP(=O)(O)O)[C@H](O)C1O (stereo not given in full)	.	.	.	-	.
CCCCCCn1c2c(c(=N)c3c1CCC3)CCC2	91	-	-	-	-
c1ccc(Cn2ncc3c2ncn2c(-c4ccncc4)nnc32)cc1	-	-	-	-	76
CCOC(=O)C1=C(CSc2nc(-c3ccncc3)ccc2C#N)OC(N)=C(C#N)C1c1cccnc1 (stereo not given)	.	-	21	-	-
O=C(Oc1cccc2ccccc12)c1ccco1	-	-	-	-	-
O=S(=O)(NCc1ccncc1)c1ccc(Br)s1	94	-	-	-	-
COC(=O)c1ccc(Cn2c(O)c(N=O)c3ccccc32)o1	.	20	-	-	-
Cn1cnnc1SCC(=O)c1ccc2c(c1)CCCC2	-	-	-	54	-
SMILES	Jurkat viability	JNK3 blocker	ROCK2 inh	Hsp90 block	PKA kinase inh
COC(=O)c1ccccc1NC(=O)COC(=O)CSCC(=O)N1CCOCC1	-	19	-	-	-
CC(N)=NCCC[C@H](N)C(=O)O	.	.	.	-	.
C=CCN1C(=Nc2cccnc2)SCC1(O)c1ccc(C)cc1 (stereo not given)	39	-	-	-	-
CCOC(=O)c1c(N)n[nH]c1-c1ccc(OC)cc1	-	18	-	-	-
COCC(C)NC(=O)NC1(C(F)(F)F)Oc2ccc(Cl)cc2O1 (stereo not given)	.	.	.	.	-
Cc1nn(C)cc1CNC(=O)c1cnn2c(C(F)F)cc(C3CC3)nc12	-	33	-	-	-
COc1cc2c(cc1NC(=O)COC(=O)Cn1cnc3ccccc31)oc1ccccc12	-	-	-	-	24
O=C(Nc1ccc(-c2nc3cccnc3s2)cc1)c1ccco1	-	23	-	-	-
O=C1C2C3C=CC(CO)(O3)C2C(=O)N1c1ccccc1-c1ccccc1 (stereo not given)	61	-	-	-	-
COc1ccc(CC(=O)Nc2cccc(-c3nnc(-c4cccc(C)c4)o3)c2)cc1OC	43	-	-	-	-
CC(=O)SC1CC2=CC(=O)CC[C@]2(C)C2CC[C@@]3(C)C(CC[C@@]34CCC(=O)O4)C12 (stereo not given in full)	.	.	.	-	.
CC(=O)Nc1cnc2ccccc2n1	.	-	-	56	-
Cc1oc2c(CN3CCCC3)c(O)ccc2c(=O)c1-c1ccc(Br)cc1	-	-	-	-	-
COc1cccc2sc(Nc3nc(-c4ccccn4)cs3)nc12	92	-	-	-	-
CC(C)[C@@H]1NC(=O)[C@H](CCCCN)NC(=O)[C@@H](Cc2c[nH]c3ccccc23)NC(=O)[C@H](Cc2ccc(O)cc2)NC(=O)[C@H](C)N(C)C(=O)[C@H](Cc2ccccc2)NC1=O	.	.	.	-	.
O=C1O/C(=C/Br)CCC1c1cccc2ccccc12 (stereo not given)	.	.	.	-	.
CCOC(=O)c1[nH]c(C)c(C(=O)Nc2ccc(Cl)cc2)c1C	-	-	-	-	-
Cc1cccc(Nc2nc3c(c(=O)n(C)c(=O)n3C)n2CC(O)CO)c1 (stereo not given)	-	-	-	-	-
COc1ccc(-c2cnn(-c3ccccc3)c2N)cc1OC	-	-	-	-	-
CC(CN1CCCC(C(N)=O)C1)c1ccccc1 (stereo not given)	-	-	-	-	-
c1ccc(OCCCCn2cnc3ccccc32)cc1	33	-	-	-	-
O=C(Nc1ccc2c(c1)CCC2)C1CCN(c2c3c(nc4ncnn24)CCC3)CC1	44	-	-	-	-
c1ccc(Cn2ncc3c2ncn2nc(-c4ccncc4)nc32)cc1	-	-	-	-	48
CN1CCC2=C(CCCC2CCc2ccc(Cl)c(Cl)c2)C1 (stereo not given)	.	.	.	-	.
O=C(NCCN1CCOCC1)NC1(C(F)(F)F)Oc2ccc(Cl)cc2O1 (stereo not given)	80	-	-	65	-
SMILES	Jurkat viability	JNK3 blocker	ROCK2 inh	Hsp90 block	PKA kinase inh
CCOC(=O)c1[nH]c(C)c(C(=O)Nc2cccc(Cl)c2C)c1C	64	-	-	-	-
c1ccc(OCCn2cnc3ccccc32)cc1	-	-	-	-	-
COc1ccc(CC(=O)Nc2ccc(-c3nnc(-c4ccccc4)o3)cc2)cc1OC	-	-	-	-	-
Cc1ccsc1C(C(=O)NC1CCCCC1)N(C(=O)c1csnn1)C1CC1 (stereo not given)	-	-	-	-	-
Nc1nc2c(s1)CCc1c-2cnn1-c1ccccc1	-	-	-	93	-
CC(=O)Nc1ccccc1OCC(=O)c1cc(C)n(Cc2cccs2)c1C	100	-	-	-	-
COc1ccc(CC(=O)Nc2cccc(-c3nnc(-c4ccc(C)cc4)o3)c2)cc1OC	-	-	-	-	-
Cc1cccc(Cn2c(NCC(C)O)nc3c2c(=O)n(C)c(=O)n3C)c1 (stereo not given)	39	-	-	-	-
COc1cc(NCCCC(C)=NO)c2nccc(Cl)c2c1	.	.	.	-	.
COc1cccc2sc(Nc3nnc(-c4cccs4)o3)nc12	47	-	-	-	-
CCN1C(=O)N(CC)C2C1N(C(C)=O)C(=O)N2C(C)=O (stereo not given)	-	-	-	-	-
CCOC(=O)c1sc(-c2ccc(OC)cc2)cc1N	-	-	-	-	-
CCCn1c(-c2cccs2)nc2ccccc21	-	-	-	-	-
Cc1ccc(N2CCN(c3ccc(C)cc3)C2c2ccncc2)cc1	-	-	-	-	-
CC(=O)Oc1cc2c(C(=O)NCCCN3CCOCC3)c(C)oc2c2ccccc12	-	-	-	94	-
